Measurements: PubChem BioAssay AID1347416 (National Center for Advancing Translational Sciences (NCATS), 2020)
In all, about 4,100 compounds went through this assay and about 1,600 (39%) were called active. Not shown: some 25% with an inconclusive outcome. The list shows a part of the results. A number with no mark means an inactive call. The call rests on the fitted dose curve; in most records, active means well fitted inhibition curve with a large enough effect; inconclusive means small, poorly fitted or top-dose-only effect; inactive means no such curve, though single readings can be large or run the other way.

Experiment: qHTS Validation assay for Inhibitors of Plasmodium falciparum Dd2 growth in vitro; further: nearly all actives have a fitted effect of over 70% in size
Details: P. falciparum Dd2 in RBCs, SYBR Green growth, 72 h; series mostly up to 28.7 µM; activity change, negative = inhibition: at the top concentration
How it was run: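 P. falciparum Dd2-infected red blood cells (2.5% hematocrit, 0.3% parasitemia) grown 72 h at 37 °C under 5% O2 with compounds in a titration, 29 uM to 0.5 nM final. Growth read as SYBR Green-1 fluorescence after ~16 h lysis; artesunate 300 nM as positive control.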
On the % scale 0 is the no-effect control and ±100 the full control effect; potency means the concentration at half of the fitted maximal effect.

| Structure (SMILES) | activity change, negative = inhibition | Potency |
| --- | --- | --- |
| O=C(Nc1ccc([N+](=O)[O-])cc1)Nc1nc(-c2ccc(Cl)s2)cs1 |  | 2.99 µM (active) |
| Cc1cn2nc(-c3nc(C4CCCN(C(=O)c5ccc(C)c(F)c5)C4)no3)cc2c(=O)[nH]1 (stereo not given) | -21.2% |  |
| CCOC(=O)c1c(CN2CCN(CCO)CC2)n(-c2ccccc2)c2cc(Br)c(O)cc12 |  | 5.96 µM (active) |
| Cc1cc(Cl)c(S(=O)(=O)N2CCN(c3ccccn3)CC2)cc1OCC(=O)NC1CCCCC1 |  | 0.668 µM (active) |
| Nc1ccc(NC(=O)c2cccc(C(=O)Nc3ccc(N)cc3Cl)c2)c(Cl)c1 | 9% |  |
| COc1cc2nc(Nc3ccc(C)c(C)c3)nc(N)c2cc1OC |  | 0.75 µM (active) |
| CCCc1noc(-c2cn(C3CCN(C(=O)Cc4cccc(F)c4)CC3)nn2)n1 | -15.8% |  |
| CC(C)CCN(CCC(C)C)CC(O)Cn1c2ccccc2c(=O)c2ccccc21 (stereo not given) |  | 1.88 µM (active) |
| CN1c2cc(C(=O)NCc3nc4ccccc4n3C)ccc2C(=O)N2CCCCCC21 (stereo not given) | -15.9% |  |
| O=C(c1ccc(-c2ncc3cnc(-c4ccccc4)cn23)cc1)N1CCc2cccnc21 |  | 17.2 µM (active) |
| CCOC(=O)c1cc(C)n(Cc2ccc(OCC)c(OC)c2)c1C |  | 10.6 µM (active) |
| CC1CCCCN1CCCNC(=O)c1ccc2c(c1)sc1nc(-c3ccc(F)cc3)cn12 (stereo not given) |  | 1.88 µM (active) |
| O=C(CC1C(=O)N(Cc2ccccc2)C(=S)N1CCN1CCOCC1)Nc1ccc(F)cc1 (stereo not given) |  | 5.31 µM (active) |
| Cc1ccc(C(=O)N2CCc3cc(CNC(=O)CCc4ccccc4)ccc32)cc1 | -22.1% |  |
| O=C(NC1=C(Nc2ccc(F)cc2)C(=O)c2ccccc2C1=O)c1ccc(Cl)cc1 |  | 0.842 µM (active) |
| CCCc1noc(-c2cccn3c(CNC(=O)c4ccc(Cl)cc4)nnc23)n1 | 0% |  |
| CCOC(=O)Cc1csc(NC(=S)NC(=O)c2ccc(C)cc2)n1 | 37.3% |  |
| COc1cc(CN2CCC3(CC2)C(=O)NCN3Cc2ccc(Cl)cc2)ccc1F | 4.45% |  |
| Cc1ccc(S(=O)(=O)N[C@@H]2CN(C)C[C@H]2CN(C)C)cc1F |  | 15 µM (active) |
| CCCCCn1c(=N)n(CC(O)COc2cccc(C)c2)c2ccccc21 (stereo not given) |  | 2.11 µM (active) |
| Oc1ccc(-c2nc(C3CC3)nc3c2CN(CC2CCCCC2)CC3)cc1 |  | 6.68 µM (active) |
| Cc1ccc(-c2cc(C(F)F)n3ncc(C(=O)Nc4ccc(S(=O)(=O)Nc5ccccc5C)cc4)c3n2)cc1 | 74.9% |  |
| CC1(C)N=C(N)N=C(N)N1c1ccc(OCCCOc2ccccc2)c(Cl)c1 |  | 2.99 µM (active) |
| Cc1cc(Nc2cccc(Cl)c2)nc(NCc2ccccc2)n1 |  | 8.41 µM (active) |

| Structure (SMILES) | activity change, negative = inhibition | Potency |
| --- | --- | --- |
| CCN(CC)c1cc(C)c2cc(NC(=O)/C=C/c3cc(OC)c(OC)c(OC)c3)ccc2n1 |  | 4.73 µM (active) |
| CCn1nc(C)cc1C(=O)N1Cc2cnn(Cc3ccc(F)cc3)c2C1 | 5.55% |  |
| CCOc1ccc(CN2CC[C@@](C)(O)[C@H](N3CCCC3)C2)cc1 | -16.2% |  |
| O=C(c1ccc(F)cc1)N1CCC(c2nn(Cc3ccccc3)c(=O)[nH]2)CC1 | 38.4% |  |
| Cc1ccc(S(=O)(=O)Nc2cc(=O)[nH]c(SCC(=O)Nc3cccc(C)c3)n2)cc1 | 35.4% |  |
| CCOC(=O)C1CCN(c2cc(=O)n(-c3ccccc3Cl)c(=O)[nH]2)CC1 |  | 8.41 µM (active) |
| CN1C2CCC1/C(=C\c1ccccc1)C(=O)/C2=C\c1ccccc1 |  | 2.11 µM (active) |
| O=C(c1ccco1)N1CCC(Oc2ccccc2-c2nc(-c3ccccc3)no2)C1 (stereo not given) | 5.65% |  |
| CC1=C[C@@H](CNC(=O)c2cnccn2)[C@H](C(C)C)C[C@H]1Cc1nc2ccc(F)cc2[nH]1 | -19% [at 43.1 µM] |  |
| Cc1cn2nc(C(=O)N3CCC(C(=O)NCc4cccnc4)CC3)cc2c(=O)[nH]1 | 23.2% |  |
| Cc1cc(C(C)c2ccccc2)c(O)c(CN2CCOCC2)c1C (stereo not given) |  | 2.99 µM (active) |
| COc1cc(C)cc(CN2CCC(Cc3ccccc3)CC2)c1O |  | 0.75 µM (active) |
| CCCCC(O)(c1ccc(F)cc1)C(CN1CCOCC1)c1ccc(Cl)cc1 (stereo not given) |  | 5.96 µM (active) |
| O=C(N/N=C/c1ccccn1)c1cccs1 | 46.3% |  |
| CCC1=C(C(=O)OC)C(c2cccc(F)c2)N2C(CC(=O)NCCc3cccs3)=CSC2=N1 (stereo not given) |  | 9.44 µM (active) |
| COCCN1C(=O)c2ccccc2C(C(=O)Nc2nc3ccccc3[nH]2)C12CCCCC2 (stereo not given) |  | 4.73 µM (active) |
| CC(C)c1noc(-c2cccn3c(CNC(=O)c4ccc(F)cc4Cl)nnc23)n1 | -11.9% |  |
| O=C(/C(=C/c1ccc(Cl)cc1)c1nc2ccccc2[nH]1)c1cccs1 |  | 2.11 µM (active) |
| Oc1ccccc1CN[C@H]1[C@H](O)[C@@H](N2CCC(Cc3ccccc3)CC2)[C@@H]2OC[C@H]1O2 |  | 3.44 µM (active) |
| CCOC(=O)C1=Nc2ccccc2C1=[N+]=[N-] |  | 4.22 µM (active) |
| O=C(NCCCn1cccn1)C1Cn2cccc2C(=O)N1Cc1ccccc1 (stereo not given) | 2.79% |  |
| CCOc1ccccc1C(=O)N1CCN(c2cc(-c3ccc(OC)cc3)[nH]n2)CC1 | -19.4% |  |
| Cc1ccc(NC(=O)c2cc(-c3ccc[nH]3)n[nH]2)cc1C | -25.4% |  |
| Cc1ccc(C(=O)N2CCC(c3c[nH]c4ccccc34)(c3c[nH]c4ccccc34)CC2)cc1 |  | 8.41 µM (active) |

| Structure (SMILES) | activity change, negative = inhibition | Potency |
| --- | --- | --- |
| COc1cc(OC)c(NC(=O)N2CCc3cc(S(=O)(=O)N4CCC(C)CC4)ccc32)cc1Cl | 39.5% |  |
| C/C(=N\NC(=O)c1ccccc1OCc1ccc(F)cc1)c1ccccn1 |  | 4.73 µM (active) |
| CC(C)c1ccccc1NC(=O)C(Cc1c[nH]c2ccccc12)NC(=O)OC(C)(C)C (stereo not given) | -18.5% |  |
| CC(C(=O)N1CCCN(c2cc(-c3ccc(Cl)cc3)[nH]n2)CC1)c1ccccc1 (stereo not given) | -15.7% |  |
| O=C(NC[C@H]1O[C@@H](CO)[C@@H](O)[C@H]1N1CCN(c2cccc(C(F)(F)F)c2)CC1)c1cccs1 | -4.61% |  |
| CN(Cc1ccc(-n2cccn2)cc1)CC1CCN(CCc2ccc(F)cc2)CC1 |  | 10.6 µM (active) |
| COc1ccccc1-c1nnc2n1C(C(=O)NCCc1ccc(Cl)cc1)CC2 (stereo not given) |  | 3.35 µM (active) |
| CC1(c2ccccn2)Nc2ccccc2-c2nc3ccccc3n21 (stereo not given) |  | 5.31 µM (active) |
| Cc1ccc(-n2ncc(C(=O)N3CCN(c4cc(Cl)ccc4C)CC3)c2C2CCN(C(=O)OC(C)(C)C)CC2)cc1 |  | 8.41 µM (active) |
| CCCCCCSc1ccc([C@H]2N[C@@](Cc3ccccc3)(C(=O)OC)[C@H]3C(=O)N(C)C(=O)[C@@H]23)cc1 |  | 4.73 µM (active) |
| COc1cc2c(cc1CNc1ncncn1)CCC2 | 39.6% |  |
| CC1(CCCCc2ccccc2)COc2ccc(C(=O)NC3CCC(O)CC3)cc2N1 (stereo not given) | 41.1% [at 43.1 µM] |  |
| COc1nc(N(C)S(=O)(=O)c2ccc(C)cc2)nc(C)c1Br | 21.9% |  |
| COc1ccc(-c2cc(C(=O)O)n(Cc3ccccc3)n2)cc1 | 16.6% |  |
| CN(Cc1cccnc1)Cc1ccccc1C(F)(F)F | 31.1% [at 43.1 µM] |  |
| COc1ccc(C2=[N+](C)CCn3cccc32)c(OC)c1 |  | 10.6 µM (active) |
| Brc1c(C[n+]2ccccc2)nc2ccccn12 | -12.1% |  |
| CCCC(O)(c1ccc(Cl)cc1)C(CN1CCOCC1)c1ccc(Cl)cc1 (stereo not given) |  | 4.73 µM (active) |
| S=C(NCc1ccccc1)Nc1ccncc1 | 12.2% |  |
| COc1ccc(C2C=C(c3ccc(F)cc3)Nc3nc(-c4ccc(Cl)cc4)nn32)cc1 (stereo not given) |  | 0.75 µM (active) |
| CCCc1noc(-c2ccn3c(CNC(=O)C(C)Oc4ccccc4)nnc3c2)n1 (stereo not given) | -11.4% |  |
| Cc1ccc2c(c1)c(C(=O)N1CCC3(CCNC(=O)CC3)CC1)nn2C | 46.6% |  |
| O=C(c1cn[nH]c1)N1CCC(c2nc(CCOCC3CC3)no2)C1 (stereo not given) | 12.7% |  |
| CC(C)Oc1ccc2c(NC(=O)c3ccn(C)n3)nn(CC(F)(F)F)c2c1 | 22.3% |  |

| Structure (SMILES) | activity change, negative = inhibition | Potency |
| --- | --- | --- |
| CCSc1nc(CC(=O)NCc2ccc(S(N)(=O)=O)cc2)cs1 | 16.3% |  |
| O=C(Nc1ccc(Cl)cc1)N1CCC2(CC1)CCN(Cc1cccs1)c1ccccc1O2 |  | 8.41 µM (active) |
| COc1ccc(CCc2nc3nccc(-c4ccc5c(c4)OCCCO5)n3n2)cc1OC | -25.8% |  |
| Cc1cn2nc(-c3nc(C4CCCN(C(=O)c5cccs5)C4)no3)cc2c(=O)[nH]1 (stereo not given) | -8.72% |  |
| O=C(NCCNc1ccnc2cc(Cl)ccc12)c1ccccc1F |  | 1.68 µM (active) |
| COc1ccc2c(CNCc3ccccc3OC)c(C(=O)O)n(Cc3ccc(F)cc3Cl)c2c1 |  | 15 µM (active) |
| Cc1ccc(Cl)cc1N1CCN(C(=O)c2cn(CC(C)C)c(=O)c3c2c2ccccc2n3C)CC1 |  | 3.35 µM (active) |
| COCCN1CC2(CCCN(Cc3cc(C(C)(C)C)n[nH]3)C2)CCC1=O (stereo not given) | 0% |  |
| CC(Sc1nc2sccc2c(=O)n1-c1ccccc1)C(N)=O (stereo not given) | 11.5% |  |
| CN(C)CCNC(=O)c1cc(-c2ccccc2F)cc2c1OCCN2Cc1cccnc1 |  | 6.85 µM (active) |
| CN(CCNC(=O)c1cc2c(-c3ccccc3F)nn(C)c2s1)C1CCCCC1 |  | 5.96 µM (active) |
| Cc1ccc(C)c(C(=O)Nc2ccncc2)c1 | 7.54% |  |
| COc1ccc(-c2csc3ncnc(Cl)c23)cc1 |  | 4.22 µM (active) |
| CCc1cccc(C)c1Nc1c(-c2cccc(O)c2)nc2sccn12 | 0.531% |  |
| OC(CNCC(c1ccco1)N1CCCCC1)c1ccccc1 (stereo not given) |  | 5.96 µM (active) |
| O=C(c1ccc2ncccc2c1)N1CCc2c(nc3cc[nH]n3c2=O)C1 | 8.27% |  |
| Cc1ccc(C(=O)N2[C@@H]3CC[C@H]2CC(NC(=O)c2ccncc2)C3)cc1F (stereo not given in full) | 0% |  |
| NS(=O)(=O)c1ccc(NC(=O)CN2C(=O)COc3ccc(Cl)cc32)cc1 | 13.6% |  |
| CCOC(=O)c1cccc(NC(=O)N2CC[C@@H](CC(=O)N[C@@H](CO)CC(C)C)[C@@H](CC)C2)c1 | -15.6% |  |
| CCc1nc(CN(C)C(C(=O)O)c2ccc(C(C)(C)C#N)cc2)no1 (stereo not given) | 43.9% |  |
| CC(=O)Nc1cccc(-c2cn(C)c(=O)n3cc(COc4ccccc4)nc23)c1 | -5.26% [at 43.1 µM] |  |
| Cc1cc([N+](=O)[O-])ccc1NC(=O)COc1nsnc1N1CCOCC1 |  | 6.68 µM (active) |
| O=C(Cc1ccc(NC(=O)N2CCSc3ncccc32)cc1)NCCc1ccccc1 | 47.8% |  |
